# Source: the antibiotic and cytotoxicity screens of Wong et al. (2023)
# Among all 39,000 compounds or so, about 1,500 (3.8%) were called active. This excerpt belongs to a sample that is enriched for actives.
# System: HSkMC (human skeletal muscle cells)
# Assay: cytotoxicity call (relative viability < 0.9)
# Conditions: 10 µM
row,SMILES,cytotoxicity call
1,CN(C)CCc1cc(Br)c(OCCCNC(=O)/C=C/c2cc(Br)c(OCCN3CCCCC3)c(Br)c2)c(Br)c1,inactive
2,Cc1nc2ccccc2n1Cc1ccc(Cl)cc1,inactive
3,C[C@@H]1CN([C@@H](C)CO)C(=O)c2c(c3ccccc3n2C)-c2ccccc2CO[C@H]1CN(C)C(=O)[C@H](C)c1ccccc1,inactive
4,COc1ccc(S(=O)(=O)Nc2ccc3c(c2)CC(=O)N([C@@H](C)CO)C[C@@H](C)[C@H](CN(C)C(=O)NC(C)C)O3)cc1,inactive
5,C[C@H](CO)N1C[C@H](C)[C@@H](CN(C)Cc2ccc(Oc3ccccc3)cc2)Oc2c(NC(=O)Cc3ccccc3)cccc2C1=O,inactive
6,C[C@@H]1CN([C@H](C)CO)S(=O)(=O)c2ccc(-c3ccccc3F)cc2O[C@H]1CN(C)Cc1cncnc1,inactive
7,C[C@@H]1CCCCO[C@H](CN(C)Cc2ccc(Cl)c(Cl)c2)[C@H](C)CN([C@@H](C)CO)C(=O)c2cc(NC(=O)Nc3ccc4c(c3)OCO4)ccc2O1,active
8,C[C@@H]1CN([C@@H](C)CO)C(=O)c2cc(-c3cccc(C(=O)N(C)C)c3)cnc2O[C@@H]1CN(C)S(=O)(=O)c1cccc(F)c1,inactive
9,C[C@@H]1CCCCO[C@@H](CN(C)Cc2ccc3c(c2)OCO3)[C@@H](C)CN([C@H](C)CO)C(=O)c2cc(NS(=O)(=O)c3ccc(Cl)cc3)ccc2O1,inactive
10,O=C(CCCCCCC(=O)Nc1ccc([C@@H]2O[C@H](CSc3ccncc3)C[C@H](c3ccccc3)O2)cc1)NO,inactive
11,C[C@@H]1CN([C@H](C)CO)C(=O)c2cc(NC(=O)Nc3ccc(C(F)(F)F)cc3)ccc2O[C@@H]1CN(C)Cc1ccc(-c2ccccc2)cc1,active
12,Cc1ccc(S(=O)(=O)Nc2ccc3c(c2)C(=O)N([C@H](C)CO)C[C@H](C)[C@H](CN(C)Cc2ccncc2)OCCCC[C@H](C)O3)cc1,inactive
13,C[C@H](CO)N1C[C@H](C)[C@H](CN(C)CC2CCCCC2)Oc2ccc(NC(=O)Cn3cnnn3)cc2C1=O,inactive
14,COCc1cn(CC[C@@H]2CC[C@@H](NC(=O)CCN3CCCCC3)[C@@H](CO)O2)nn1,inactive
15,C[C@@H]1CN([C@@H](C)CO)C(=O)Cc2cc(NS(=O)(=O)c3cn(C)cn3)ccc2O[C@H]1CN(C)CC1CCCCC1,inactive
16,CN(C)CC(=O)N1[C@@H]2Cn3c(cccc3=O)[C@H]1[C@@H](C(=O)NCc1ccccc1)[C@@H]2CO,inactive
17,NCC[C@H]1CC[C@@H](NC(=O)C2CC2)[C@@H](CO)O1,inactive
18,CON(C)c1nc(Oc2ccc(=O)[nH]n2)nc(N(C)C)n1,inactive
19,O=C(C[C@H]1CC[C@@H]2[C@H](COC[C@H](O)CN2S(=O)(=O)c2ccc(Cl)cc2)O1)NCCN1CCCCC1,inactive
20,Cc1ccc(C(=O)N(CCCN)[C@@H](c2oc3cc(Cl)ccc3c(=O)c2Cc2ccccc2)C(C)C)cc1,active
21,C[C@@H]1CCCCO[C@H](CN(C)C(=O)Nc2ccc(C(F)(F)F)cc2)[C@@H](C)CN([C@H](C)CO)C(=O)c2cc(NS(=O)(=O)c3ccccc3)ccc2O1,inactive

row,SMILES,cytotoxicity call
1,CCNC(=S)N1CCOCC1,inactive
2,C[C@@H]1CCCCO[C@@H](CN(C)Cc2ccc(Cl)c(Cl)c2)[C@@H](C)CN([C@@H](C)CO)C(=O)c2cc(NS(=O)(=O)c3ccc(F)cc3)ccc2O1,inactive
3,C[C@@H]1CN([C@@H](C)CO)C(=O)c2cccc(NS(C)(=O)=O)c2O[C@@H]1CN(C)Cc1ccc2c(c1)OCO2,inactive
4,COc1ccc(NC(=O)Nc2ccc3c(c2)C(=O)N([C@@H](C)CO)C[C@H](C)[C@@H](CN(C)Cc2ccc(C(F)(F)F)cc2)O3)cc1,inactive
5,Cc1ccc(S(=O)(=O)Nc2ccc3c(c2)C(=O)N([C@H](C)CO)C[C@@H](C)[C@@H](CN(C)C(=O)C2CCCCC2)OCCCC[C@H](C)O3)cc1,inactive
6,C[C@@H]1CN([C@@H](C)CO)C(=O)c2cc(NC(=O)Nc3cccc4ccccc34)ccc2O[C@@H](C)CCCCO[C@@H]1CN(C)Cc1ccccc1,active
7,COCCCNC(=O)[C@@]1(Sc2ccc(C)cc2)CC(=O)N(Cc2ccccc2Cl)[C@@H]1c1ccc(CO)cc1,inactive
8,C[C@@H]1CCCCO[C@H](CN(C)Cc2ccccc2)[C@@H](C)CN([C@@H](C)CO)C(=O)c2cc(NC(=O)CCC(F)(F)F)ccc2O1,inactive
9,C[C@H]1CN([C@@H](C)CO)C(=O)c2cc(NC(=O)Nc3ccccc3)ccc2O[C@@H]1CN(C)Cc1ccc(C(F)(F)F)cc1,inactive
10,C[C@@H]1CN([C@H](C)CO)C(=O)Cc2cc(NC(=O)Nc3ccc4c(c3)OCO4)ccc2O[C@@H]1CN(C)Cc1ccc(Cl)c(Cl)c1,active
11,C[C@@H]1CN([C@H](C)CO)C(=O)Cc2cc(NC(=O)Nc3ccc(C(F)(F)F)cc3)ccc2O[C@H]1CN(C)C(=O)Nc1ccc(C(F)(F)F)cc1,active
12,C[C@@H]1CN([C@H](C)CO)C(=O)c2cc(NC(=O)Nc3ccc4c(c3)OCO4)ccc2O[C@@H]1CN(C)Cc1ccc(C(=O)Nc2ccccc2N)cc1,inactive
13,Cc1noc(C)c1NC(=O)Nc1ccc2c(c1)CC(=O)N([C@H](C)CO)C[C@H](C)[C@H](CN(C)S(=O)(=O)c1ccccc1)O2,inactive
14,C[C@@H]1CN([C@H](C)CO)C(=O)Cc2cc(NS(=O)(=O)c3ccc(Cl)cc3)ccc2O[C@H]1CN(C)Cc1ccc(C(=O)Nc2ccccc2N)cc1,inactive
15,COc1ccc(S(=O)(=O)Nc2ccc3c(c2)CC(=O)N([C@H](C)CO)C[C@@H](C)[C@@H](CN(C)S(=O)(=O)c2ccc(OC)cc2)O3)cc1,inactive
16,O=c1c(O)cc(C2Oc3cc(O)cc(O)c3CC2O)cc2c(C3Oc4cc(O)cc(O)c4CC3O)cc(O)c(O)c12 (stereo unspecified),inactive
17,CCC(C)C(N)C(=O)O (stereo unspecified),inactive
18,O=C(C[C@@H]1CC[C@@H]2[C@H](COC[C@@H](O)CN2C(=O)Nc2ccc(F)cc2)O1)NCCCN1CCOCC1,inactive
19,C[C@H]1CN([C@@H](C)CO)C(=O)c2cccc(NC(=O)c3ccc(-c4nccs4)cc3)c2O[C@@H]1CN(C)Cc1ccc(C(F)(F)F)cc1,active
20,C[C@H](CO)N1C[C@H](C)[C@@H](CN(C)C(=O)Nc2cccc3ccccc23)Oc2ccc(NC(=O)Nc3ccc4c(c3)OCO4)cc2CC1=O,active
21,CO[C@@H]1CN(C)C(=O)c2cc(NC(=O)C3CCOCC3)ccc2OC[C@@H](C)N(Cc2cccnc2)C[C@@H]1C,inactive

row,SMILES,cytotoxicity call
1,C[C@H](CO)N1C[C@H](C)[C@H](CN(C)CC2CCCCC2)Oc2ccc(NC(=O)Nc3ccc(C(F)(F)F)cc3)cc2CC1=O,active
2,C[C@H](CO)N1C[C@H](C)[C@@H](CN(C)C(=O)NC2CCCCC2)Oc2ccc(NC(=O)CCN3CCOCC3)cc2C1=O,inactive
3,CCCCCCCCNC(C)C(O)c1ccc(SC(C)C)cc1 (stereo unspecified),active
4,Cc1ccc(S(=O)(=O)Nc2ccc3c(c2)C(=O)N([C@@H](C)CO)C[C@H](C)[C@H](CN(C)S(=O)(=O)c2cn(C)cn2)O3)cc1,inactive
5,C[C@H]1CN([C@@H](C)CO)C(=O)c2cc(NC(=O)Cc3cn(C)c4ccccc34)ccc2O[C@H]1CN(C)Cc1ccc(Cl)c(Cl)c1,inactive
6,C[C@@H]1CN([C@H](C)CO)C(=O)c2cc(NS(=O)(=O)c3cccs3)ccc2O[C@@H]1CN(C)S(=O)(=O)c1cccs1,inactive
7,C[C@H]1CCCCO[C@H](CN(C)Cc2ccncc2)[C@@H](C)CN([C@@H](C)CO)C(=O)c2cc(NS(=O)(=O)c3ccc(Cl)cc3)ccc2O1,inactive
8,COc1ccc(CN(C)C[C@H]2OCCCC[C@@H](C)Oc3ccc(NC(=O)Nc4cccc5ccccc45)cc3C(=O)N([C@H](C)CO)C[C@@H]2C)cc1,active
9,Cc1ccc(S(=O)(=O)Nc2ccc3c(c2)CC(=O)N([C@H](C)CO)C[C@H](C)[C@H](CN(C)CC2CC2)O3)cc1,inactive
10,C[C@@H]1CN([C@@H](C)CO)C(=O)c2cc(NS(=O)(=O)c3ccc(Cl)cc3)ccc2O[C@@H](C)CCCCO[C@H]1CN(C)C(=O)c1ccncc1,inactive
11,C[C@H](CO)N1C[C@H](C)[C@H](CN(C)Cc2ccc(Oc3ccccc3)cc2)Oc2ccc(NC(=O)Cc3cn(C)c4ccccc34)cc2C1=O,active
12,Cc1cc(C)n2nc(N)nc2n1,inactive
13,N#Cc1c(Oc2ccc(F)c(NC(=O)Cc3cccc(C(F)(F)F)c3)c2)ccc2nc(NC(=O)C3CC3)sc12,active
14,C[C@@H]1CN([C@@H](C)CO)C(=O)Cc2cc(NC(=O)Cn3cnnn3)ccc2O[C@@H]1CN(C)CC1CC1,inactive
15,COc1ccc(C(=O)O)c(O)c1OC,inactive
16,COc1ccc(NC(=O)Nc2ccc3c(c2)C(=O)N([C@H](C)CO)C[C@@H](C)[C@@H](CN(C)Cc2ccc(Cl)c(Cl)c2)O3)cc1,inactive
17,CC(C)NC(=O)Nc1ccc2c(c1)CC(=O)N([C@@H](C)CO)C[C@H](C)[C@@H](CN(C)C(=O)NC1CCCCC1)O2,inactive
18,C[C@@H]1CCCCO[C@H](CN(C)C(=O)c2ccccc2)[C@@H](C)CN([C@@H](C)CO)C(=O)c2cc(NC(=O)c3ccccc3)ccc2O1,inactive
19,C=CCOC(=O)[C@H]1[C@@H]2C(=O)O[C@@H](c3ccccc3)[C@@H](c3ccccc3)N2[C@@H](c2ccc(OCCOC(=O)[C@H]3C[C@H]4C(=O)N[C@@H](Cc5ccccc5)C(=O)N4[C@H]3c3cccc(OCCO)c3)cc2)[C@]12C(=O)Nc1ccc(I)cc12,inactive
